Test results from PubChem BioAssay AID588683 (Broad Institute, 2011).
Measured potencies and affinities stand elsewhere.

Molecular target: Kelch-like ECH-associated protein 1 (Homo sapiens) + Nuclear factor erythroid 2-related factor 2 (Homo sapiens) (UniProt Q14145+Q16236)
Assay: disruptors of Keap1 binding to Nrf2 peptide – biochemical, fluorescence polarization, cherry-picked samples, dose response (AID 588683);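 also: Kelch domain of Keap1 binding a fluorescein-labelled 9mer Nrf2 peptide; more negative means stronger inhibition of peptide binding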
Details: plate reader; series mostly up to 26 µM; activity change, negative = inhibition: at the top concentration; call rule not given here

Sequence of Kelch-like ECH-associated protein 1 (Homo sapiens) + Nuclear factor erythroid 2-related factor 2 (Homo sapiens) (Q14145 whole entry, looked up, the tested form may be a part): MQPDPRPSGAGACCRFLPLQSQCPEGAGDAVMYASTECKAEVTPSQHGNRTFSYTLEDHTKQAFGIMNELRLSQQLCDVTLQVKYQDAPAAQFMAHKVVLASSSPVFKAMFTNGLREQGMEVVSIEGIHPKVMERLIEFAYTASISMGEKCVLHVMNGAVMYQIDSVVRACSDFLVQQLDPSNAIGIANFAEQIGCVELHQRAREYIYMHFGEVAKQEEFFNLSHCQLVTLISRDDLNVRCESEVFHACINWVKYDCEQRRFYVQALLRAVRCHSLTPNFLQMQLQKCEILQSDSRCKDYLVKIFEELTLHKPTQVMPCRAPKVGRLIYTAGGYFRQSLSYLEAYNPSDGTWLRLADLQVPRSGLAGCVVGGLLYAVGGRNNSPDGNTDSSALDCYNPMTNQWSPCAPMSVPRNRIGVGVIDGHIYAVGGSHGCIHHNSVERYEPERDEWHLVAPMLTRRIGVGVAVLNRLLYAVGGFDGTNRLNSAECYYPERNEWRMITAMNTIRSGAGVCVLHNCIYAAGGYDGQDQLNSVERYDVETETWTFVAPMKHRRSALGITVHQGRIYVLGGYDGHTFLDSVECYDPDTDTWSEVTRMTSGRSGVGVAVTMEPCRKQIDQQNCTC
Sequence of Kelch-like ECH-associated protein 1 (Homo sapiens) + Nuclear factor erythroid 2-related factor 2 (Homo sapiens) (Q16236 whole entry, looked up, the tested form may be a part): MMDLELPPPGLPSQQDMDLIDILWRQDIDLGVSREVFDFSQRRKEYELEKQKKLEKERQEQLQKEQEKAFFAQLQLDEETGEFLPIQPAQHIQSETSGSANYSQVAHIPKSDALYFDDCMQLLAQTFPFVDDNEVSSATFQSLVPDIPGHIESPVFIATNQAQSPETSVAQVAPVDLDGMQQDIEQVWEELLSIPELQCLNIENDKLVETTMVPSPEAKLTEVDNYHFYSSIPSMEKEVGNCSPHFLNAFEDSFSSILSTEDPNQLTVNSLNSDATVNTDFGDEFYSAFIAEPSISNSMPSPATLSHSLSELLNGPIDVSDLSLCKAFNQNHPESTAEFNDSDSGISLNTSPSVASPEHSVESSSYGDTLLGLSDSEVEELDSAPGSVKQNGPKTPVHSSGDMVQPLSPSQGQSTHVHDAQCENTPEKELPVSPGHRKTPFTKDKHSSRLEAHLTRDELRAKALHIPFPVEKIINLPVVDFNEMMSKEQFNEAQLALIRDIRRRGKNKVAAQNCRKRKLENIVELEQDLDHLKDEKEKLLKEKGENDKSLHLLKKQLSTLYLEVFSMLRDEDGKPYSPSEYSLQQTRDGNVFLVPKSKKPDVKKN

Activity change, negative = inhibition, inactive:
Cc1ccc(C2C3CN(C(C)C)CC=C3C(C#N)=C(N)C2(C#N)C#N)cc1 (centres undefined) -9.88%, Cn1nc(C(=O)NNC(=O)Cc2ccc(S(=O)(=O)N3CCOCC3)s2)c2ccccc2c1=O 0.832%, CC1(C)CC(=O)C2=C(C1)OC(N)=C(C#N)C2c1ccccc1[N+](=O)[O-] (centres undefined) -23.5%, CNC(=O)C1CC(=O)N(c2ccc(OCC(=O)Nc3ccc(F)cc3)cc2)C1 (centres undefined) 9.29%, O=C(O)CC(Cn1cnnn1)c1ccccc1 (centres undefined) -3.47%, CCc1cc(C(=O)c2ccc(OC)cc2)c(N)s1 -2.44%, O=[N+]([O-])c1cncc([N+](=O)[O-])c1Nc1cccc(O)c1 -4.53%, Cc1nc(NS(=O)(=O)c2ccccc2)sc1NC(=O)OCCN(C)C -9.38%, CCOc1ccc(S(=O)(=O)Nc2cccc(C(=O)NCCCn3ccnc3)c2)cc1 15.2%, N=c1c(C(=O)NC2CCCC2)cc2c(=O)n3ccccc3nc2n1Cc1ccccc1 -5.93%, Cc1ccccc1NC(=O)c1sc(NC(=O)C2CC2)nc1C -1.61%, O=C(O)c1cc(N2N=C(C(F)(F)F)/C(=C/C=C/c3ccco3)C2=O)ccc1Cl -25%, COC(=O)c1cc(C)nc2c1c(C)nn2-c1ccccc1 -5.13%, CCN1CC=C2C(C#N)=C(N)C(C#N)(C#N)C(CCc3ccccc3)C2C1 (centres undefined) 5.09%, CC(=O)C1C(c2ccc(F)cc2)c2c(noc2C)CC1(C)O (centres undefined) -4.11%, Cc1cscc1NC(=O)/C=C/C(=O)O -3.38%, CN(C)c1ccc(/C=N/NC(=O)CCC(=O)NCc2ccccc2)cc1 -5.52%, O=c1ccc2cc3c4c(c2o1)CCCN4CCC3 -45.4%, CC(C)NC(=O)N(C)C[C@H]1Oc2ccc(NS(=O)(=O)c3cn(C)cn3)cc2C(=O)N([C@H](C)CO)C[C@@H]1C -2.06%
